{"source": "PubChem BioAssay AID1851", "about": "(National Center for Advancing Translational Sciences (NCATS), 2009)", "note": "Among all 16,000 compounds or so, about 5,100 (32%) were called active. Not shown: some 25% with an inconclusive outcome. Some of the results follow. A number with no mark means an inactive call. Calls come from the whole dose curve; as a rule, active = well fitted curve in the direction sought with a large enough effect; inconclusive = small, poorly fitted or top-dose-only effect, or effect the other way; inactive = no such curve, though single readings can be large or run the other way. % is set by controls: 0 for no effect and ±100 for the full control effect.", "data": [{"biological_target": "Cytochrome P450 3A4 (Homo sapiens) (UniProt P08684)", "sequence (P08684 whole entry, looked up)": "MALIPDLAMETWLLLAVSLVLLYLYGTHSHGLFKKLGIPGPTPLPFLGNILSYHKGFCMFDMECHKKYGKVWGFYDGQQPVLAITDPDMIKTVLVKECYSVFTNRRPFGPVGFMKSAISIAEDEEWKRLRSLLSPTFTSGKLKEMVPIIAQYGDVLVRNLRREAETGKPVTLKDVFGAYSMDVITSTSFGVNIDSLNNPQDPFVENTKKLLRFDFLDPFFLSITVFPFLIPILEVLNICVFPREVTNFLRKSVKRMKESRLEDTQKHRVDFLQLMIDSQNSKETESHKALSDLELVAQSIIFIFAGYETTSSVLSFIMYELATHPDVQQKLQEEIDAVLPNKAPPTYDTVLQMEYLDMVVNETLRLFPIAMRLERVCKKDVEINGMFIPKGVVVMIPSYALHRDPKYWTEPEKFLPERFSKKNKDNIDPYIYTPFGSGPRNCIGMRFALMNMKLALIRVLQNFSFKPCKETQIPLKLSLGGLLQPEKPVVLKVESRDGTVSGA", "assay": "Cytochrome panel assay with activity outcomes", "conditions": "recombinant CYP, pro-luciferin dealkylation, luminescence, p450-cyp3a4; series mostly up to 57.1 µM", "values": [{"smiles": "Cc1ccc(-c2c(C#N)c(N)n(-c3ccccc3)c(=O)c2C#N)cc1", "activity, negative = inhibition": "-3.64% [at 2.29 µM]"}, {"smiles": "Oc1ccccc1-c1nnc(-c2ccc(C(F)(F)F)cc2)o1", "AC50": "inactive"}, {"smiles": "CC(=O)Nc1ccc(S(=O)(=O)N2CCC(N(C)CCC(C)C)CC2)cc1", "AC50": "inactive"}, {"smiles": "COc1cc2ccc(=O)oc2cc1O", "AC50": "inactive"}, {"smiles": "O=C(O)CCC(=O)N1CCC[C@H]1C(=O)O", "AC50": "inactive"}, {"smiles": "COc1ccc2nc(NC(=O)C3CCN(S(=O)(=O)c4cccc5nsnc45)CC3)sc2c1", "AC50": "14.1 µM (active)"}, {"smiles": "O=C(c1cnccn1)N1CCC2(CCCN(C(c3ccccc3)c3ccccc3)C2)CC1", "AC50": "1.58 µM (active)"}, {"smiles": "O=C(CCS(=O)(=O)c1cccc2nsnc12)NC1CCCCC1", "AC50": "5.01 µM (active)"}, {"smiles": "CCN1CCC[C@H]1CNC(=O)c1cc(S(N)(=O)=O)ccc1OC", "AC50": "inactive"}, {"smiles": "COc1ccc(O[C@H]2C=C[C@@H](c3ccccc3)O[C@H]2COC(=O)CC/C(C)=N\\O[C@@H](C)c2cc(-c3c(C)cc(C)cc3C)no2)cc1", "AC50": "3.16 µM (active)"}, {"smiles": "Cc1cccc(NC(NC(=O)c2cccnc2)C(Cl)(Cl)Cl)c1", "note": "(stereo not given)", "AC50": "10 µM (active)"}, {"smiles": "CC(=NCC(=O)O)c1ccccc1", "activity, negative = inhibition": "-4.83% [at 11.4 µM]"}, {"smiles": "CCCC[C@@H]1C[C@H]1C(NC(=O)c1ccc(-c2ccccc2)cc1)c1ccc(-c2ccccc2)cc1", "note": "(stereo not given in full)", "AC50": "inactive"}, {"smiles": "NCCSSCCN", "AC50": "inactive"}, {"smiles": "Clc1ccc(CSCCc2ccncc2)cc1Cl", "AC50": "1 µM (active)"}, {"smiles": "Cn1sc(NC(=O)c2ccccc2)nc1=O", "AC50": "inactive"}, {"smiles": "CCC/C=C(\\CCC)C(NP(=O)(c1ccccc1)c1ccccc1)c1ccc(-c2ccccc2)cc1", "note": "(stereo not given)", "AC50": "3.98 µM (active)"}, {"smiles": "CC1CCN(CC[S-])CC1.O.O.[Cl][Pt]", "activity, negative = inhibition": "-1.49% [at 11.4 µM]"}, {"smiles": "Fc1ccc(-c2ccnc3nc(N4CCOCC4)nn23)cc1", "AC50": "inactive"}, {"smiles": "C[C@H](NC[C@H](O)CP(=O)(O)Cc1ccccc1)c1ccc(Cl)c(Cl)c1", "AC50": "inactive"}, {"smiles": "COc1ccc(OC)c(NC(=O)c2c3c(nc4ccccc24)CCC3)c1", "AC50": "7.08 µM (active)"}, {"smiles": "COC(=O)c1sccc1-c1ccc(C(=O)Nc2cccnc2)o1", "AC50": "14.1 µM (active)"}, {"smiles": "CN1CCCC1CCNC1C2CC3CC(C2)CC1C3", "note": "(stereo not given)", "activity, negative = inhibition": "-0.75% [at 2.29 µM]"}, {"smiles": "CC(=O)NCCNc1ncncc1-c1ccccc1C(F)(F)F", "AC50": "1 µM (active)"}, {"smiles": "COC(=O)c1cc(=O)[nH]c(=O)[nH]1", "activity, negative = inhibition": "0.116% [at 11.4 µM]"}, {"smiles": "O=C1C(=O)c2ccccc2C(O)=C1C1CCC(c2ccc(Cl)cc2)CC1", "note": "(stereo not given)", "AC50": "inactive"}, {"smiles": "CCCS(=O)(=O)N1CCCC(C(=O)NCCN2CCOCC2)C1", "note": "(stereo not given)", "activity, negative = inhibition": "0.644% [at 11.4 µM]"}, {"smiles": "COc1cc2c(cc1OC)C(C(=O)N1CCN(c3ccccn3)CC1)C(c1cccs1)N(C)C2=O", "note": "(stereo not given)", "AC50": "4.47 µM (active)"}, {"smiles": "CC1(C)OC(=O)NC1=O", "AC50": "inactive"}, {"smiles": "C[C@H]1CN(S(=O)(=O)c2cccc3cnccc23)CCN1", "AC50": "10 µM (active)"}]}]}
